Shown are actives, neighbours in structure and some others; about 2.9% of the full set was active somewhere.
LDHA inh: LDHA (human) enzyme inhibition | 480,000 tested, 0.15% active | P00338 | AID 1347041 | activity change, % (values are at about 110 or 230 µM) | purified LDHA, NADH/diaphorase-resazurin fluorescence; stronger effect = lower value; in the data active means activity change below about -30%; inconclusive means mostly about -25% to -30%
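Remaining NADH was detected by diaphorase (0.133 mg/mL) converting 37 µM resazurin to fluorescent resorufin, read at 0 and 20 minutes. The preceding 5-minute room-temperature reaction used 2 nM LDHA, 0.2 mM sodium pyruvate and 0.06 mM NADH at pH 7.4.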
GLP-1R inv ag: inverse agonists of human GLP-1 receptor; P43220; HEK293 GLP-1R CRE-luciferase, luminescence, 24 h; GLP-1R form is constitutively active; Potency, µM (highest dose often 38.3 µM), most hits filed as inhibitors; 410,000 tested, 1.6% active; AID 624417; further: nearly all actives have a fitted effect of over 55% in size
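HEK293 cells stably co-expressing a cAMP-responsive luciferase reporter and constitutively active GLP-1R were seeded, incubated 12 h, then exposed to compounds for 24 h at 37 C. Luminescence was read 12 min after detection reagent; inverse agonists lower signal.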
ClpP mod: qHTS Assay for Activators of ClpP. purified B. subtilis ClpP, FRET peptide cleavage, 20 min. AID 651965, 2013. ATP-dependent Clp protease proteolytic subunit (Bacillus subtilis (strain 168)), P80244. Potency, µM (top dose mostly 57.5 µM). 340,000 tested, 1.9% active; active means well fitted falling curve with a large enough effect; inconclusive means small, poorly fitted or top-dose-only effect; inactive means no such curve, though single readings can be large or run the other way; further: the source files actives as falling curves though it sought activators and does not explain the sign; nearly all actives have a fitted effect of over 65% in size
Target sequence (P80244 whole entry, looked up): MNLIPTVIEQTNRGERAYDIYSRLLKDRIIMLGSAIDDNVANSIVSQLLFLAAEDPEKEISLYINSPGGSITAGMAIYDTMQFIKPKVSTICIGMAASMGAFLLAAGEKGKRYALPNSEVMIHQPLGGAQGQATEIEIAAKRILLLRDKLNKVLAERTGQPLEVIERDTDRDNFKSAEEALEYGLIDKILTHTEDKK
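FRET quenching reversal measured ClpP activation: 10 microg/mL B. subtilis ClpP at pH 8 with the FRET-FV decapeptide, read at 430 nm after 320 nm excitation. The 20-min minus 0-min signal was scaled between DMSO/no-enzyme wells and ADEP (5.8 microM final).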
GLP-1R agonist: GLP-1 receptor (human) agonism; 380,000 tested, 0.007% active; P43220; Potency, µM (titrated, usually from 45.6 µM), usual class: activators; HEK293 GLP-1R CRE-luciferase, luminescence, 4-6 h; cells express a hypersensitive GLP-1R form
GLP1R cytotox: cytotoxicity counter-screen for GLP-1 receptor inverse agonists. 410,000 tested, 0.13% active. Potency, µM (titrated, usually from 38.3 µM), actives largely listed as inhibitors. HEK293 cAMP-luciferase reporter cells, luminescence, 24 h;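 further: loss of luciferase light is scored as toxicity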
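Quantitative HTS format, 1536 wells, 200 cells/uL seeded. Compounds: 23 nL, 24 h, 37 °C. Detection: luciferase reagent, luminescence at 12 min RT; decreased signal taken as cytotoxic.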
p53 reactivation: restores transcriptional activity of mutant p53; H1299 p53-A138V BP100-luciferase reporter, luminescence, 24 h; Potency, µM (series often up to 92.2 µM), usual class: activators; 320,000 tested, 0.063% active; AID 504706; further: nearly all actives have a fitted effect of over 45% in size
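p53-null H1299 cells stably carrying temperature-sensitive p53-A138V and a BP100-luciferase reporter were pinned with compounds (4-point, 1:5 series) and held 24 hrs at 37 deg C. Luminescence was read 10 min after detection reagent.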
Each line names hits and unclear results; the compound was inactive in the other large screens. Unless noted, the call rests on the fitted dose curve; in most records, active means well fitted curve in the direction sought with a large enough effect; inconclusive means small, poorly fitted or top-dose-only effect, or another doubt; inactive means no such curve, though single readings can be large; an effect the other way counts as inactive or inconclusive.

COc1ccccc1C(O)(c1ccccc1)C(CN1CCOCC1)c1ccccc1 (configuration not stated)	GLP-1R inv ag 10µM
O=C(O)CN1C(=O)/C(=C/c2ccc(-c3cccc(Cl)c3)o2)SC1=S	LDHA inh -63 (no result: GLP-1R inv ag, ClpP mod, GLP-1R agonist, GLP1R cytotox, p53 reactivation)
CCc1noc(C)c1C(=O)N(CCOC)c1c(N)n(CC(C)C)c(=O)[nH]c1=O	none
CN1CCC(=NNC(=O)C(=O)NC2CCCCC2)CC1	none
C(=NN=Cc1c[nH]c2ccccc12)c1c[nH]c2ccccc12	none (no result: p53 reactivation)
Cc1cc(C)nc(N2CCC(C(=O)NC3CCCCCC3)CC2)n1	none (no result: p53 reactivation)
CCOC(=O)NN1C(=O)c2ccccc2NC1C (configuration not stated)	none
O=C(Cc1cccc(C(F)(F)F)c1)NCC(c1ccco1)N1CCCCC1 (configuration not stated)	GLP-1R inv ag inconclusive (no result: ClpP mod)
Cc1csc2ncc(C(=O)NCc3ccco3)c(=O)n12	ClpP mod 20µM
CC(C)=C1C(=O)NN(c2ccc(C)c(Cl)c2)C1=O	GLP-1R inv ag inconclusive
Cn1ncc(Cl)c1C(=O)N1CCN(c2ccc(Cl)c(Cl)c2)CC1	GLP-1R inv ag inconclusive, ClpP mod 16µM
Cc1ccc(NC(=O)N(Cc2cccs2)Cc2cc3cc4c(cc3[nH]c2=O)OCO4)cc1	none (no result: LDHA inh, GLP-1R inv ag, ClpP mod, GLP-1R agonist, GLP1R cytotox)
Cc1c(Cl)ccc2c(C(=O)NCCN3CCCCC3)cc(-c3ccccn3)nc12	GLP-1R inv ag 3.5µM, GLP1R cytotox inconclusive (no result: ClpP mod)
Cc1ccc(NC(=O)[C@@H](c2ccccc2)N2Cc3ccccc3C2=O)cc1F	GLP-1R inv ag 10µM (no result: p53 reactivation)
COc1cc(CNCCc2ccccc2)cc(Br)c1OCC(=O)Nc1ccccc1C	GLP-1R inv ag 7.9µM, GLP1R cytotox inconclusive
CCNc1nc(SC(C(C)=O)C(C)=O)nc(N(C)C)n1	none
COc1ccc(S(=O)(=O)Nc2ccc(Nc3ccccc3)cc2)cc1	GLP-1R inv ag 7.08µM (no result: p53 reactivation)
Cc1ccc(Cl)cc1N1CCN(C(=O)CSc2cc(=O)n(C)c3ccccc23)CC1	GLP-1R inv ag 10µM (no result: GLP-1R agonist, p53 reactivation)
Cc1cc(C)c2c(n1)nn1c(NCCCN(C)C)cc(C)nc21	none
C/C(CC(C)C)=N\NC(=O)c1ccc(C)c(C)c1	none (no result: GLP-1R inv ag, ClpP mod, GLP-1R agonist, GLP1R cytotox, p53 reactivation)
CCOc1ccc(S(=O)(=O)NC2CCCCC2C)cc1 (configuration not stated)	GLP-1R inv ag 10µM (no result: p53 reactivation)
CCc1nn2c(-c3ccccc3OC)ccnc2c1-c1ccccc1	GLP-1R inv ag 10µM (no result: p53 reactivation)
COC(=O)c1ccc(C(=O)N2CCCC(Nc3ccc(C(C)C)cc3)C2)cc1 (configuration not stated)	none
O=C(COc1ccc(C(=O)c2ccccc2)cc1)NC1CCCCCC1	GLP-1R inv ag 8.9µM
O=P(c1ccccc1)(c1ccccc1)c1cc(S(=O)(=O)O)ccc1O	none
Cc1ccc(Cn2c(C3CCCN3c3nc(-c4cc(Cl)c(N)c(Cl)c4)cs3)nc3cc(C(=O)NCCCO)ccc32)cc1 (configuration not stated)	none (no result: p53 reactivation)
O=C(COc1ccc(Br)cc1CO)Nc1ccccc1F	ClpP mod 10µM
CCOCCCNC(=O)C(c1ccc(Cl)cc1)N1CCC2(CC1)OCCO2 (configuration not stated)	none
O=C(COc1ccccc1)NC1CCCCCCC1	GLP-1R inv ag 11µM
O=C(Nc1nc2cc3c(cc2s1)OCO3)C1=COCCO1	GLP-1R inv ag 2.2µM
CCOC(=O)N1CCN(S(=O)(=O)c2ccc(C(=O)Nc3ccc4c(c3)C(=O)NC4=O)cc2)CC1	ClpP mod 20µM
COc1cccc(C=Nc2ccccc2C(=O)Nc2ccccc2)c1O	ClpP mod 22µM, p53 reactivation inconclusive
Cc1cccc(NC(=O)c2cc(NC(=O)c3ccco3)ccc2N2CCCCC2)c1	ClpP mod 18µM

High-throughput results deposited in PubChem by National Center for Advancing Translational Sciences (NCATS).
